D2 ag-1 = HTS Assay for Allosteric Agonists of the Human D2 Dopamine Receptor: Primary Screen for Agonists; HEK293 T-REx D2 cells, calcium flux agonist mode; AID 485358, 2010; actives 0.53% (n = 340,000); activation, % at 2 µM; D(2) dopamine receptor (Homo sapiens), P14416;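 active = activation over 3 SD above normal in the single-dose calcium agonist read, cut at about 30% in these data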; also: 0% is about no effect
Target sequence (P14416 whole entry, looked up): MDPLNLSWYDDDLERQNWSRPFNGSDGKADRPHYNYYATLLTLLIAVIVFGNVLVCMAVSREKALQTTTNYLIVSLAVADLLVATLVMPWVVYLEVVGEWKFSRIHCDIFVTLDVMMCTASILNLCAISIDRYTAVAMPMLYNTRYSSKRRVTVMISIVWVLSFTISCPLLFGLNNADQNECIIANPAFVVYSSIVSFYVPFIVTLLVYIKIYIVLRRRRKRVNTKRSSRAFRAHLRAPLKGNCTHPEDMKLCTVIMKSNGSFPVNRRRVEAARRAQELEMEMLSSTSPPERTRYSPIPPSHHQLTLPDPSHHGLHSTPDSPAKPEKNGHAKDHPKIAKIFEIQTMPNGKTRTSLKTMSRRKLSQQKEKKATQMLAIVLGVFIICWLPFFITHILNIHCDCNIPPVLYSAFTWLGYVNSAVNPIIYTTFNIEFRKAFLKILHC
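Calcium-flux readout, 1 cycle/sec over 180 s following compound pin transfer, in inducible HEK293 Trex D2 cells (force-coupled); dopamine controls included. Positive calcium responses during this window marked compounds as potential agonists.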
D2 antag = HTS Assay for Allosteric Antagonists of the Human D2 Dopamine Receptor: Primary Screen for Antagonists | HEK293 TREx D2 cells, calcium flux, dopamine EC80 | inhibition, % at 10 µM | D(2) dopamine receptor (Homo sapiens), P14416 | actives 2% (n = 340,000); in the data active = inhibition above about 30%; inactive = below that, where a call was filed; also: 0% is about no effect
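HEK293 T-REx D2 cells, tet-induced, calcium dye no-wash. Cpd pintool add, 180 s kinetic, then EC80 DA, 180 s kinetic. Ca flux read.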
D2 PAM-1 = HTS Assay for Positive Allosteric Modulators of the Human D2 Dopamine Receptor: Primary Screen for Potentiators | HEK293 T-REx D2, calcium flux, EC20 dopamine potentiation | AID 485347, 2010 | potentiation, % at 10 µM | D(2) dopamine receptor (Homo sapiens), P14416 | actives 0.34% (n = 340,000);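 active = potentiation over 3 SD above the plate norm, cut at about 30% in these data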; also: 0% is about no effect
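Tetracycline-induced Hek293 Trex D2 cells, force-coupled to calcium, loaded with no-wash calcium dye. Compound added with 180 s kinetic read for agonism, then EC20 dopamine and a further 180 s read for potentiation.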
D2 PAM-2 = Beta-Arrestin HTS for Positive Allosteric Modulators of the Human D2 Dopamine Receptor: Potentiators. D(2) dopamine receptor (Homo sapiens), P14416. DiscoveRx D2 beta-arrestin cells, luminescence, 90 min; 100% = 57 uM dopamine signal. potentiation, % (no concentration beside the values). actives 0.23% (n = 360,000). AID 624464, 2012; in the data active = potentiation above about 50%
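D2 cells co-treated with compound plus 50 nM dopamine (EC20) for 90 min at 37 deg C to detect potentiation. Beta-arrestin recruitment was read as enzyme-fragment luminescence after 1 h at ambient temperature. Full response was set by 57 uM dopamine.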
D2 ag-2 = Beta-Arrestin HTS for Positive Allosteric Modulators of the Human D2 Dopamine Receptor: Agonists. DiscoveRx PathHunter D2 beta-arrestin, luminescence, 90 min; 100% = 57 uM dopamine signal. activation, % (concentration not given with the values). actives 0.084% (n = 360,000); in the data active = activation above about 40%
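Agonist mode: compounds alone added to overnight-plated D2 PathHunter cells for 90 min at 37 C, with 57 uM final dopamine (EC100) defining full response. Beta-arrestin recruitment detected by chemiluminescent reagent, read after 1 h at ambient temperature.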
* hit, by the source's call; ? = inconclusive; . = no result given; ! = a repeat was not active. This is a sample that favours compounds with a hit; in the whole collection about 2.4% have one here.

SMILES	D2 ag-1	D2 antag	D2 PAM-1	D2 PAM-2	D2 ag-2
Cc1ccc(S(=O)(=O)NCC(c2ccco2)N2CCN(c3ccccc3F)CC2)cc1 (stereo unspecified)	0	.	5	.	.
Cc1nn(-c2ccccc2)c(Cl)c1/C=N/NC(=O)CNC(=O)c1ccccc1Cl	0	46*	-12	-13	-6
O=[N+]([O-])c1ccc(N2CCN(CCO)CC2)cc1NCc1ccco1	-1	34*	-22	-40	-4
C[C@H](CO)N1C[C@H](C)[C@@H](CN(C)C(=O)NC2CCCCC2)Oc2c(NC(=O)C3CC3)cccc2C1=O	.	.	.	-4	2
CCOC(=O)C1CCN(C(=O)c2ccc3c(c2)sc2nc(-c4ccccc4)cn23)CC1	0	.	2	.	.
Cc1cc(C)c(OCCCCN2CCC(C)CC2)c(Br)c1	0	20	-19	-15	-2
COc1ccc(NC(=S)N(CCCN2CCCC(C)C2)Cc2cccs2)cc1 (stereo unspecified)	0	49*	.	-23	-3
C[N+](C)(C)CCN(Cc1ccc(Cl)cc1)c1ccccn1	0	9	6	-4	-1
N#CC1=C(N)Oc2n[nH]c(-c3cccnc3)c2C1c1ccc([N+](=O)[O-])o1 (stereo unspecified)	1	8	6	55*	9
Cc1ccc(NC(=O)CSc2nnc(-c3cnccn3)n2Cc2ccco2)cc1	-4	32*	-7	-14	-2
Cc1cc(Nc2ccc(F)cc2)n2c(nc3ccccc32)c1C#N	2	.	12	.	.
Cc1cc(C[n+]2cc(Br)ccc2N)c2ncccc2c1	0	32*	3	-16	-2
CN1CCN(c2cc(-c3ccccc3)nc3cc(-c4ccc(F)cc4)nn23)CC1	0	54*	-21	-38	-3
Nc1ccc(O)cc1C(=O)OCC(=O)c1ccc(C2CCCCC2)cc1	0	-7	-4	77*	13
CSCC[C@H](NC(=O)OC(C)(C)C)C(=O)N1CCC(C(=O)NCC(=O)Nc2ccc(C)cc2)CC1	.	.	0	-4	0
CCCCn1c(NC(=O)c2ccccc2)c(C#N)c2nc3ccccc3nc21	7	38*	0	2	0
O=C(NCCN1C(=O)S/C(=C\c2ccccc2)C1=O)C1CCN(S(=O)(=O)c2cccs2)CC1	1	33*	-11	-9	-2
CCN(C(=O)CCS(=O)(=O)c1cc2[nH]c(=O)c(=O)[nH]c2cc1C)c1ccccc1	1	.	2	.	.
O=C(NC1CCN(S(=O)(=O)c2ccc(F)cc2)CC1)c1ccco1	0	2	5	-4	-5
CCN(CC)S(=O)(=O)c1cccc(NC(=O)c2cc(=O)[nH]c3ccccc23)c1	0	-5	15	-7	5
CCOc1ccccc1N(C)C(=O)c1c2c(nc3ccccc13)C(=O)N(C1CCCCC1)C2	1	.	1	.	.
Cc1cc(N2CCN(C(c3ccccc3)c3ccc(Cl)cc3)CC2)n2ncnc2n1 (stereo unspecified)	0	31*	8	-4	-4
O=C(CCS(=O)(=O)c1ccc(Br)cc1)Nc1ccc(Cl)c(C(F)(F)F)c1	0	.	6	.	.
COc1ccc(CC(C)N2CCN(c3ccccc3OC)CC2)cc1OC (stereo unspecified)	22	89*	-25	-16	-2
N#Cc1c(NC(=S)NC(=O)c2ccccc2)sc2c1CCN(CCc1ccccc1)C2	44*	0	-4	.	.
SMILES	D2 ag-1	D2 antag	D2 PAM-1	D2 PAM-2	D2 ag-2
COc1ccc(S(=O)(=O)c2c(SC)nn(CC(=O)Nc3ccc(C)c(Cl)c3)c2N)cc1	0	.	5	.	.
CC(C)C(=O)Nc1nnc(Cc2ccccc2)s1	1	30*	6	-3	-3
Cc1nc2ncnn2c(C)c1CCC(=O)N1CCN(c2ccccc2)CC1	1	.	0	.	.
CCOC(=O)CSc1nnc(CNC(=O)c2cccc(C)c2)n1-c1ccccc1OC	.	.	-3	-1	0
CCCCc1ccc(NC(=S)N2CCN(c3ccccn3)CC2)cc1	1	-6	11	-10	9
COc1ccccc1NC(=S)NNC(=O)c1nn(C)c(C)c1Cl	0	82*	-20	-16	-4
CCOC(=O)c1c(C)n(C)c2ccc(OCC(O)CN3CCN(C)CC3)cc12 (stereo unspecified)	0	-1	3	-9	-7
O=C(CN1CCN(c2ccccc2F)CC1)c1c[nH]c2ccccc12	0	20	-17	-40	0
O=C(CCNS(=O)(=O)c1cccc(C(F)(F)F)c1)NC1CC1	-1	13	45*	0	-1
COc1ccc(S(=O)(=O)N2CCN(C3CCCCCCC3)CC2)cc1	-2	34*!	-6	-1	-1
CC(=O)Nc1ccc(NC(=O)CN2CCN(c3cccc(C(F)(F)F)c3)CC2)cc1	7	2	-15	-39	1
COc1ccc(C(=O)O/N=C(\N)c2cccc(C)c2)cc1OC	0	-3	9	27	?
COc1ccc(/C=C/C(=O)Nc2ccccc2C(=O)NCC(c2ccc(OC)cc2)N(C)C)cc1 (stereo unspecified)	-2	60*	.	-33	0
C[C@@H](CO)NC(=O)[C@H]1O[C@@H](n2cnc3c(N)ncnc32)[C@H](O)[C@@H]1O	.	.	.	-6	-4
CCOc1ccc(CC(=O)Nc2cccc(-c3nc4cccnc4s3)c2C)cc1	-1	.	-7	.	.
CCc1ccc(-c2cc(C)no2)cc1S(=O)(=O)NCCCN1CCN(c2ccccc2)CC1	72*	51*	-24	-34	-3
Cc1ccc(C(=O)C2CCN(CC(=O)Nc3ccc(N(C)C)cc3)CC2)cc1	0	33*	-27	-19	-1
O=C(O)c1cccc(S(=O)(=O)N2CCN(S(=O)(=O)c3ccc4ccccc4c3)CC2)c1	.	.	.	6	-2
N/C(=N\OC(=O)c1cccs1)c1cccnc1	1	-18	18	?	?
COc1ccc(CN2CCCC(N3CCN(c4cccc(Cl)c4)CC3)C2)cc1OC (stereo unspecified)	38*	26	-17	-42	-2
COc1cccc(/C=N/NC(=O)c2ccoc2C)c1O	0	-4	7	-6	-1
C/C(N)=C(/C#N)C(=O)CSc1nnc(Nc2ccccc2)s1	-1	49*	22	10	10
